A short description of assay [1]: AP1 Signaling Pathway (AID 357; active = well fitted curve in either direction with a large enough effect, not every such curve was filed as active;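 also: ME-180 reporter cells stimulated with EGF at its EC50 level; % is scaled to controls: 0 for no effect and ±100 for the full control effect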). Conditions: ME-180 AP-1-bla reporter, EGF-induced, beta-lactamase ratio, 5 h; at 7.69 µM (top of the series) unless noted. An outline of the steps:
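AP-1-bla ME-180 cells, Opti-MEM + 0.5% dialyzed FBS, plated overnight 37 °C. Cpd titration + EC50 EGF, 5 h 37 °C. CCF4 2.5 h RT; ex 405, em 460/530 ratio → %activity, AC50.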

Assay [2] in a line: NFAT Signaling Pathway (AID 444; active = well fitted curve in either direction with a large enough effect, not every such curve was filed as active;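 also: carbachol stimulus at about its EC50 of 1 µM final; % is scaled to controls: 0 for no effect and ±100 for the full control effect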). Conditions: Jurkat NFAT-bla M1, carbachol, beta-lactamase ratio, 5 h; at 7.69 µM (top of the series) unless noted. An outline of the steps:
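Jurkat cells with NFAT-driven β-lactamase reporter and co-expressed M1 receptor, stimulated with carbachol (final 1 uM, ~EC50), compound titration, 5 h at 37 °C. CCF4 loaded 1 h at RT; 460/530 nm ratio gave %activity and AC50.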

Assay [3] is described as follows: Stat Signaling Pathway (AID 446; active = well fitted curve in either direction with a large enough effect, not every such curve was filed as active;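 also: ME-180 cervical cancer cells given 40 pM IL-6 alongside compound; SIE-controlled beta-lactamase reporter measured as 460/530 nm FRET emission ratio; % is scaled to controls: 0 for no effect and ±100 for the full control effect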). Conditions: ME-180 (cervical carcinoma) SIE beta-lactamase reporter, IL-6 stimulated, 5 h; at 7.69 µM (top of the series) unless noted. An outline of the steps:
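Normalization used AC90 stimulation (300 pM IL-6) and AC90 inhibition (125 nM pan-JAK inhibitor at 40 pM IL-6). The underlying signal is SIE-driven beta-lactamase in ME-180 cells after 5 h IL-6 exposure with compound.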

For assay [4], the target named is Glucocorticoid receptor (Homo sapiens) (UniProt P04150). The assay can be described thus: GR-GFP Redistribution (AID 450;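 active = compounds whose dose series gives a full or clear partial fitted curve of increased nuclear translocation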; also: potency is read from the fitted curve at half-maximal effect). Conditions: U2OS GR-GFP nuclear translocation, laser cytometry, 2 h.
The target is the same in assay [5]. In words: GR-EFC Redistribution (AID 451; calls by dose curve; also: potency is read from the fitted curve at half-maximal effect). To be noted: CHO-K1 GR-EFC translocation, beta-gal luminescence, 2 h. An outline of the steps: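 CHO-K1 cells expressing nuclear EA and GR-ED fragments of b-gal; compounds titrated up to 46 uM final, 2 h at 37 C. GR nuclear translocation read as complemented b-gal luminescence after 1 h RT detection.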
The target in assay [6] is Mitogen-activated protein kinase 10 (Mus musculus) (UniProt Q61831). In words: JNK3 AlphaScreen Assay (AID 530; active = well fitted curve in either direction with a large enough effect, not every such curve was filed as active;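 also: kinase came from lysate of stimulated human HepG2 cells; signal reports phosphorylation of biotinylated GST-cJun 1-79 at Ser73 with 10 µM ATP; % is scaled to controls: 0 for no effect and ±100 for the full control effect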). An outline of the steps:
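HepG2 lysate (IL-1b/TNFa pre-activated) + biotin-GST-cJun 1-79 + anti-pSer73 cJun; cpd titration, 15 min RT; ATP 10 uM start; Tris pH 7.6, MgCl2, DTT, vanadate; beads in EDTA buffer; AlphaScreen.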
(In general: In Alpha technology, singlet oxygen from a donor bead excites a nearby acceptor bead.)

The target in assay [7] is 3',5'-cyclic-AMP phosphodiesterase 4B (Homo sapiens) (UniProt Q07343). In words: qHTS Assay for Inhibitors of PDE-IV (AID 607; active = well fitted activation curve with a large enough effect in the main read-out, with a control signal flat, not every such curve was filed as active; also: % of control where 0% means no effect). A digest of the protocol:
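HEK293 ACTOne cells with CNG channel (1000/well), endogenous PDE4; membrane potential dye, compounds up to 22.9 uM final. Fluorescence Ex 535/Em 590; RO 20-1724 (100 uM final) as reference.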

Assay [8] concerns the target Cytochrome P450 1A2 (Homo sapiens) (UniProt P05177). The assay can be described thus: p450-cyp1a2 (AID 410; calls by dose curve; also: potency is read from the fitted curve at half-maximal effect;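 as to activity change, negative = inhibition: -100% = full effect of reference inhibitor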). A digest of the protocol:
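Read-out is luminescence from luciferin produced by CYP1A2 demethylation of Luciferin-ME (100uM, at Km). Detection reagent stopped the 60 min NADPH-dependent reaction; signals were normalized to 57 uM furafylline.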

Assay [9] in a line: Cellular Toxicity (caspase-3) HepG2 (AID 654).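 Also: cells exposed to compound for 16 hours before reading; 0% = DMSO alone and 100% = caspase signal from 100 µM tamoxifen.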 An outline of the steps:
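Concentration-response AC50 values reflect caspase-3/7 induction in HepG2 cells after 16 hours of compound exposure, quantified by luminescence from liberated aminoluciferin and referenced to 100 uM tamoxifen as full stimulation.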

Assay [10] in a line: Cellular Toxicity (caspase-3) HUV-EC-C (AID 656). A digest of the protocol:
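Luminescent caspase-3/7 activation (aminoluciferin substrate cleavage) in HUV-EC-C cells after 16 hr compound exposure, 37°C. Signal normalized to DMSO basal and 100 uM tamoxifen as 100%; AC50 from concentration-response fitted with the Hill equation.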

Assay [11] is described as follows: Cellular Toxicity (caspase-3) SHSY5Y (AID 657). A digest of the protocol:
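Luminescent caspase-3/7 readout (aminoluciferin release) in SH-SY5Y cells after 16 h compound exposure in complete medium. Activity scaled between DMSO basal and 10 uM staurosporine as 100%; concentration-response fitted to Hill equation for AC50.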

Assay [12] in a line: Cellular Toxicity (caspase-3) BJ (AID 658).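 Also: 0% = DMSO basal and 100% = 10 µM staurosporine.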 To be noted: Potency: caspase-3 activation. An outline of the steps:
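qHTS, BJ fibroblasts, 1000 cells/well; 5 hr preincubation, 16 hr compound, 37 °C; Caspase-Glo 3/7 reagent, 1 hr RT; luminescence. DMSO = 0%, 10 uM staurosporine = 100%. Hill-equation AC50.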

Assay [13] in a line: Cellular Toxicity (caspase-3) MRC-5 (AID 659).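 Also: 0% = DMSO basal and 100% = 10 µM staurosporine.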 An outline of the steps:
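MRC-5 fibroblasts, 1500/well; 16 h cpd, 37 °C; Caspase-Glo 3/7, 1 h RT; lumi read. Norm: DMSO = 0%, 10 uM staurosporine = 100%. Hill-fit AC50 from qHTS conc-response.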

A short description of assay [14]: Cellular Toxicity (caspase-3) Mesangial (AID 660).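 Also: combined caspase 3 and 7 activity read by Caspase-Glo luminescence; cells exposed to compound for 16 h before the caspase read.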 An outline of the steps: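 AC50 values come from Hill-equation fits of caspase 3/7 activation, measured as Caspase-Glo luminescence in human glomerular mesangial cells exposed to compound for 16 h at 37 °C; 100% set by 100 uM tamoxifen.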
A short description of assay [15]: Cellular Toxicity (caspase-3) Hek293 (AID 664).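 Also: cells exposed to compound for 16 h at 37 °C before readout.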 Conditions: HEK293 caspase-3 activation, DMSO = 0%, 100 µM tamoxifen = 100%; at 92.2 µM (top of the series). A digest of the protocol:
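Apoptosis readout: Caspase-Glo 3/7 signal in human HEK293 cells following 16-hour compound incubation. Responses scaled between DMSO baseline and 100 uM tamoxifen.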

Assay [16] can be described thus: Cellular Toxicity (caspase-3) N2a (AID 665).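 Also: compound exposure lasted 16 h at 37 °C before readout.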 An outline of the steps: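 Concentration-response qHTS: compound-induced caspase-3/7 luminescence in N2a cells (16 h, 37 °C), relative to DMSO and 10 uM staurosporine controls; AC50 obtained using the standard Hill equation.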
Assay [17] is described as follows: Cellular Toxicity (caspase-3) Renal Proximal Tubule (AID 667).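 Also: cells exposed to compound for 16 hours at 37 °C before detection; 0% = DMSO basal and 100% = 10 µM staurosporine.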 Conditions: Potency: caspase-3 activation. A digest of the protocol:
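Luminescent caspase 3/7 signal from peptide-aminoluciferin cleavage measures apoptosis in freshly isolated rat kidney proximal tubule cells after 16 h compound exposure. Concentration-response data are normalized to DMSO and 10 uM staurosporine, and AC50 values come from Hill equation fits.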

Assay [18] concerns the target Peroxisome proliferator-activated receptor alpha (Homo sapiens) (UniProt Q07869). The assay can be described thus: qHTS assay for small molecule agonists of the peroxisome proliferator-activated receptor alpha (PPARalpha) signaling pathway (AID 651778). Also: potency is read from the fitted curve at half-maximal effect. As to max response: % of control where 0% means no effect. Conditions: PathHunter PPARalpha complementation, chemiluminescence, 6 h; max response: active compounds read high. An outline of the steps:
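Enzyme-fragment complementation assay in which ligand-bound PPARalpha translocates and forms an active enzyme that generates chemiluminescence. Cells were plated overnight, exposed to compound for 6 hr at 37 C, and then given detection reagent for 60 min at room temperature.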

A short description of assay [19]: qHTS assay for small molecule agonists of the antioxidant response element (ARE) signaling pathway measured by Nrf2-dependant transcriptional activity - cell viability counter screen (AID 720653; active = well fitted curve in the direction sought with a large enough effect in the repeat runs; an effect the other way counts as inactive or inconclusive; also: % is scaled to controls: 0 for no effect and ±100 for the full control effect). To be noted: ARE-bla HepG2 viability, CellTiter-Glo ATP luminescence, 16 h; max response: active compounds read low. A digest of the protocol: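 ARE-bla HepG2 cells treated with compounds for 16 h at 37C; this counter screen measures viability as intracellular ATP by CellTiter-Glo luminescence after 30 min at room temperature.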
For orientation: Quantitative high-throughput screening tests each substance at several concentrations.

A short description of assay [20]: qHTS assay for cell viability of the p53RE-bla HCT-116 cell line (AID 743292). Also: % is scaled to controls: 0 for no effect and ±100 for the full control effect; nearly all actives have a fitted effect of over 55% in size. An outline of the steps:
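CellSensor p53RE-bla HCT-116 cells (4,000/well) pre-incubated 5 h at 37 C, then exposed to compounds in DMSO for 16 h at 37 C. Viability read as ATP content by CellTiter-Glo luminescence after 30 min at room temperature.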

Molecules are shown by their SMILES. Several values for one entry are separate records, joined by “and”; a condition that tells them apart may be missing. Identical values can stand only once. Unmarked numbers belong to inactive results. Results filed as inconclusive are left out. Activity calls are given as the source filed them. Unless noted, calls follow the shape of the dose curve; as a rule, active = well fitted curve in the direction sought with a large enough effect; inconclusive = small, poorly fitted or top-dose-only effect, or another doubt; inactive = no such curve, though single readings can be large; an effect the other way counts as inactive or inconclusive.

13 compounds from PubChem BioAssay (NCATS) can be followed below.

Chain of Glucocorticoid receptor (Homo sapiens) (P04150 whole entry, looked up, the tested form may be a part): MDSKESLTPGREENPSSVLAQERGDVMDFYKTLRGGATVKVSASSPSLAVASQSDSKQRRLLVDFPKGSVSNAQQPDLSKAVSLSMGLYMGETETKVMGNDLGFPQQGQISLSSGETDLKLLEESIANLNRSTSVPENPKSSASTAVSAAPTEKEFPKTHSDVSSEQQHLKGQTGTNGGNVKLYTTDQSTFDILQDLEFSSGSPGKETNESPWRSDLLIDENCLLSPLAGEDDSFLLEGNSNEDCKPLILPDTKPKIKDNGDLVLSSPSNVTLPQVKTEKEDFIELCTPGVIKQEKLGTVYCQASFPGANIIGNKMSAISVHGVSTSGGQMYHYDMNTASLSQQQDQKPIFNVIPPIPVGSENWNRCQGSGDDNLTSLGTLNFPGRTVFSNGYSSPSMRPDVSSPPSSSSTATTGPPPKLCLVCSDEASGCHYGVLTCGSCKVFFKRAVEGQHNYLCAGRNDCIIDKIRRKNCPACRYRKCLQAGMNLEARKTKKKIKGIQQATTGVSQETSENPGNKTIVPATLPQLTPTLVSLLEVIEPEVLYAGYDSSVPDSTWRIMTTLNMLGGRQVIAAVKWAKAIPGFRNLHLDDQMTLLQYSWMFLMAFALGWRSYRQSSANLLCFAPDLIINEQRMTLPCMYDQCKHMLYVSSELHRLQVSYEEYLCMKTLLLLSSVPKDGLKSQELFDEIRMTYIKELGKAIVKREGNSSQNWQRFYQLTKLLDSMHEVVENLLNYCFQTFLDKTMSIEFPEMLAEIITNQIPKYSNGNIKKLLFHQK
Chain of 3',5'-cyclic-AMP phosphodiesterase 4B (Homo sapiens) (Q07343 whole entry, looked up): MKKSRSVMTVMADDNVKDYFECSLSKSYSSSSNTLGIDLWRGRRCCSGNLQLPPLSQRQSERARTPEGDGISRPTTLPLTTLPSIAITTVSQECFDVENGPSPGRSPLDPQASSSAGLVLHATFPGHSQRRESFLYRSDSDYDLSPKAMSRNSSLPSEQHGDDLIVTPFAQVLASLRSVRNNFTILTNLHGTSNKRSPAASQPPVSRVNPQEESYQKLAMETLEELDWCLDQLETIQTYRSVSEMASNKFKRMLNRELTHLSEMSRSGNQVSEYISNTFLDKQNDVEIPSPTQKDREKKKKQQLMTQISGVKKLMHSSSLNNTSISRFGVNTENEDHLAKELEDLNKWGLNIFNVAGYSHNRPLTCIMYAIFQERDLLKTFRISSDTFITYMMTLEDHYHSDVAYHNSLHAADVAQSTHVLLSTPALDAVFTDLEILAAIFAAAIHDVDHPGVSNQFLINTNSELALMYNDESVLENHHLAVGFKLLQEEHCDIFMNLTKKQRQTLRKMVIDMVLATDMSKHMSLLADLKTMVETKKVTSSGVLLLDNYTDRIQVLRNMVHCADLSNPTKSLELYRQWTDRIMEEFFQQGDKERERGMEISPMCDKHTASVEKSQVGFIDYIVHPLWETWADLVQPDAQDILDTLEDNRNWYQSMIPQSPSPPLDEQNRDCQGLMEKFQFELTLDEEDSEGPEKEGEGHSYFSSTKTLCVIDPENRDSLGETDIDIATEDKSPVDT
Chain of Peroxisome proliferator-activated receptor alpha (Homo sapiens) (Q07869 whole entry, looked up, the tested form may be a part): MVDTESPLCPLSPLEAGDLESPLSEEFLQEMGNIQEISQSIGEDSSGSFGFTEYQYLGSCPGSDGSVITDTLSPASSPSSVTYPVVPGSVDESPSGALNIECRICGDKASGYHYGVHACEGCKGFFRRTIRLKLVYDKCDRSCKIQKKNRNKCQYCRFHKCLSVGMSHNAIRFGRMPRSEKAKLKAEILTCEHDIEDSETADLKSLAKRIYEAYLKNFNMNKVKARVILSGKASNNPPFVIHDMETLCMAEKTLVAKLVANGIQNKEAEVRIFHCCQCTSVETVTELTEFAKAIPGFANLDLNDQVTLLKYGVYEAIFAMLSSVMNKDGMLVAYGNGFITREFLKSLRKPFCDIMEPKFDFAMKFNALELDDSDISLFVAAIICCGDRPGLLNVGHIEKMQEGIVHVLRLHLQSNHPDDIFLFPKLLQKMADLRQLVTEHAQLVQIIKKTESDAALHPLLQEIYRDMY
Chain of Cytochrome P450 1A2 (Homo sapiens) (P05177 whole entry, looked up): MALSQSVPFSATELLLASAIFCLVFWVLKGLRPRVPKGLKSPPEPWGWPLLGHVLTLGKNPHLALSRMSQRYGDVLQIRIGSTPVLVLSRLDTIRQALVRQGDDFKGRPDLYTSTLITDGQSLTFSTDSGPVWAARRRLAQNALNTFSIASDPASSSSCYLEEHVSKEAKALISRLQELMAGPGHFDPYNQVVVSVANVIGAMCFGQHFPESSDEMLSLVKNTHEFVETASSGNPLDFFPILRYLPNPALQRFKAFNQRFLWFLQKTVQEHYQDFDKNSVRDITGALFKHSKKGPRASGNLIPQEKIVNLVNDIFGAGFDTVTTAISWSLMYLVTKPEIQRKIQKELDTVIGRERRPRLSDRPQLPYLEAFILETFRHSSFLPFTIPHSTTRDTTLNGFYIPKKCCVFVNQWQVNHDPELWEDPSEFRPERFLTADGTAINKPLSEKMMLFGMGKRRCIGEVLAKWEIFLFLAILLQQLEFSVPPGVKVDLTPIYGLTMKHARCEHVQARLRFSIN

Take `CN[C@@H](CC(C)C)C(=O)N[C@@H]1C(=O)N[C@H](CC(N)=O)C(=O)N[C@H]2C(=O)N[C@H]3C(=O)N[C@H](C(=O)N[C@H](C(=O)O)c4cc(O)cc(O)c4-c4cc3ccc4O)[C@H](O)c3ccc(c(Cl)c3)Oc3cc2cc(c3O[C@@H]2O[C@@H](CO)[C@@H](O)[C@@H](O)[C@H]2O[C@H]2C[C@](C)(N)[C@H](O)[C@H](C)O2)Oc2ccc(cc2Cl)[C@@H]1O`: the figures for the activity change, negative = inhibition in [1] and in assay [2] were -0.977% [at 38 µM] and 0.625% [at 38 µM], respectively. Also, in [3], the activity, negative = inhibition was 4.5% [at 38 µM]. Further, the Potency in [4] and in [5] was greater than 46 µM in each case. Moreover, the Potency result in assay [6] and in assay [7] was “inactive” each time.
`C/C(=N\[N+](C)(C)C)c1ccc(C)c(C)c1`: the values for the activity change, negative = inhibition in assay [1] and in assay [8] were 10% and -16.9% [at 2.29 µM], respectively. The activity, negative = inhibition in [3] is 6.61%. Further, the results for the Potency in assay [4] and in [5] were greater than 46 µM and greater than 9.22 µM, respectively. In addition, the Potency result in assay [6] and in assay [7] was “inactive” each time.
`O=S(=O)(O)c1ccc(N=Nc2ccc3c(S(=O)(=O)O)cccc3c2O)c2ccccc12`: the activity change, negative = inhibition in assay [1] was 1.08%; in assay [2], 9.05%. Further, the activity, negative = inhibition in assay [3] is -4.32%. Besides, the Potency in assay [4] was greater than 46 µM; in [5] it was greater than 9.22 µM. Also, the Potency entry in assay [7] is “inactive”.
On to `C[N+](C)(C)c1cc2c(nn1)Nc1ccccc1S2`, for which the activity change, negative = inhibition in assay [1] is -0.66%. Besides, the results for the Potency in assay [8], in assay [4] and in assay [5] were 2 µM (active), greater than 46 µM and greater than 9.22 µM, respectively. Besides, the Potency entry in assay [6] and in [7] was “inactive” throughout.
Consider `c1ccc(-c2cnc(-c3ccc(-c4ncc(-c5ccccc5)o4)cc3)o2)cc1`, for which the activity change, negative = inhibition in [1] is -0.667%; in assay [2], 14.2%. The activity, negative = inhibition in assay [3] is -0.742%. For the same compound, the Potency in assay [4] was greater than 46 µM; in assay [5], greater than 9.22 µM. In addition, the Potency entry in assay [6] and in assay [7] was “inactive” throughout.
Take `Cc1cc(Nc2ccc(N=Nc3ccc(O)c4ncccc34)cc2)nc(C)n1`: the activity change, negative = inhibition in assay [1] was 9.64%. The Potency was greater than 46 µM in assay [4] and greater than 9.22 µM in [5]. Also, the Potency result in assay [6] and in assay [7] was “inactive” each time.
For the compound `CCCCCCCCOc1ccc(C(=O)O)cc1`, the Potency entry in [9], in assay [10], in [11], in assay [12], in assay [17] and in assay [20] was “inactive” throughout. Besides, the outcome in assay [13], in assay [14] and in assay [16] was inactive. The caspase-3 activation in assay [15] was -2.79%. The Potency in assay [18] is 7.08 µM (active). Also, the max response in [19] is -6.08%.
For `CC(=O)c1ccc(Cl)c(Cl)c1Cl`, the Potency result in assay [9], in assay [10], in assay [11], in [12], in assay [17] and in assay [20] was “inactive” in each case. In addition, the outcome in assay [13], in assay [14] and in assay [16] was inactive. Moreover, the caspase-3 activation in assay [15] is 0.887%. For the same compound, the values for the max response in assay [18] and in assay [19] were -0.114% and 4.27%, respectively.
Regarding `CCC(Cl)CC(Cl)C(Cl)C(Cl)C(Cl)C(C)Cl` (stereo not drawn), the Potency entry in assay [9], in assay [10], in [11], in [12], in assay [17] and in assay [20] was “inactive” each time. Besides, the call in [13], in assay [14] and in assay [16] was inactive. Further, in assay [15], the caspase-3 activation is 5.41%. Besides, the max response in assay [18] is -3.58%; in assay [19], -9.68%.
For `Oc1ccc(O)c2c(O)cccc12`, the Potency entry in assay [6], in [9], in [10], in assay [11], in [12] and in assay [17] was “inactive” throughout. The Potency entry in [20] is “inactive”. In addition, the call in assay [13], in assay [14] and in assay [16] was inactive. Besides, in [15], the caspase-3 activation was 18%. In addition, the results for the max response in assay [18] and in [19] were 5.73% and -23%, respectively.
With `c1ccc2c(c1)ccc1ccccc12`, the Potency entry in [9], in assay [10], in [11], in assay [12], in assay [17] and in assay [20] was “inactive” each time. The call in assay [13], in assay [14] and in assay [16] was inactive. Further, the caspase-3 activation in assay [15] is -0.803%. The max response in assay [18] is -2.79% and 0.0819%; in assay [19] it was -0.337% and -2.44%.
With `CN(C)c1ccc(C(=N)c2ccc(N(C)C)cc2)cc1`, the Potency result in assay [6], in [9], in assay [10], in [12], in assay [17] and in assay [20] was “inactive” throughout. The compound was classed as inactive in assay [13], in assay [14] and in [16]. In addition, the caspase-3 activation in [15] is 7.49%. In addition, the max response in assay [18] was -0.198%; in assay [19] it was -25.3%.
`O=c1[nH]ncc2ccccc12`: the Potency entry in assay [9], in [10], in [11], in assay [12], in assay [17] and in [20] was “inactive” each time. Further, the compound was classed as inactive in assay [13], in [14] and in assay [16]. Also, the caspase-3 activation in assay [15] is -1.83%. Also, the max response was -3.48% in assay [18] and 2.85% in assay [19].
